Compound activity from PubChem.
In the library only some 2.3% were active in any assay of this set; here they are far more common.
aSyn rescue = qHTS of alpha-syn Inhibitors; Potency, µM (highest dose often 46.1 µM), actives largely listed as activators; Yeast expressing alpha-synuclein, growth rescue, BacTiter-Glo, 24 h; AID 652106, 2013; 0.14% of 370,000 active; also: nearly all actives have a fitted effect of over 65% in size
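Readout is rescue of growth in alpha-synuclein-expressing yeast, so inhibitors of toxicity appear as activators. Growth after 24 hr at 30 deg C in galactose medium is quantified by luminescence.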
Akt phos inh = HTS Assay for Inhibitors of Akt Phophorylation: Primary Screen. Neuro2A IGF-stimulated pAkt S473 HTRF, 20 min; stronger effect = lower value. 0.32% of 360,000 active. activity change, % for hits at 50 µM; in the data active = activity change below about -80%; inconclusive = mostly about -51% to -80%
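Neuro2A cells in DMEM with 0.5% FBS, overnight at 37 deg C, given compound at single 50 µM final, then IGF (6 nM final) for 20 min at 37 deg C. Lysed; phospho-Akt Ser473 by HTRF after 24 h, 665/615 ratio.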
FUS suppressor = qHTS for Suppressors of FUS Proteinopathy: Primary screen using FUS-linked yeast assay; S. cerevisiae FUS-expressing, growth rescue, OD600, 24 h; Potency, µM (doses to about 76.6 µM), actives largely listed as activators; 0.24% of 390,000 active; AID 1347120, 2019; also: nearly all actives have a fitted effect of over 55% in size
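FUS-expressing yeast, raffinose-pregrown, induced in 2% galactose minimal medium at OD 0.005; compounds in a dilution series, 24hr at 30C. Growth restoration read as absorbance at 600 nm. CP55940 positive control, DMSO negative.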
Abeta yeast res = qHTS for compounds that reverse cellular toxicity of Amyloid beta (A-beta) peptide in yeast: Primary Screen; yeast expressing A-beta42, growth rescue, OD600, 48 h; response scale: 0% DMSO, 100% iron-clioquinol control; Potency, µM (titrated, usually from 46.1 µM), actives largely listed as activators; 0.063% of 410,000 active; also: nearly all actives have a fitted effect of over 55% in size
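Yeast growth medium received pinned compounds, then yeast cells expressing toxic A-beta were added; plates incubated at 30 C for 48 hr. Growth read as absorbance at 600 nm, normalized to DMSO and equimolar FeCl3 plus clioquinol controls.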
TDP-43 yeast inh = qHTS of TDP-43 Inhibitors; TDP-43 expressing yeast growth rescue, BacTiter-Glo, 24 h; Potency, µM (highest dose often 46.1 µM), usual class: activators; 1.8% of 410,000 active; also: nearly all actives have a fitted effect of over 50% in size
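Yeast expressing TDP-43 (pregrown in raffinose, seeded at OD600=0.02 in galactose medium) exposed to compounds 24 hr at 30 deg C. Growth read by BacTiter-Glo luminescence; rescue of toxicity appears as increased signal.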
Of the large screens only hits and unclear results are named; the others gave an inactive call. Unless noted, calls follow the shape of the dose curve; as a rule, active = well fitted curve in the direction sought with a large enough effect; inconclusive = small, poorly fitted or top-dose-only effect, or another doubt; inactive = no such curve, though single readings can be large; an effect the other way counts as inactive or inconclusive.

COc1ccc(CNC(=O)c2cc(-c3ccc(OC)c(OC)c3)on2)cc1	none
COc1ccc(CCNC(=O)CCCn2nc(C)c3sc4ccccc4c3c2=O)c(OC)c1	none (no result: aSyn rescue, Akt phos inh)
CCN(CC)C(=O)Cn1c(=O)n(-c2ccc(Cl)cc2)c(=O)c2c3c(sc21)CCCCC3	none (no result: aSyn rescue, Akt phos inh)
O=C(/C(=N/O)c1ccccc1)c1ccccc1	TDP-43 yeast inh 22µM
Cc1cccc(CSc2cn(CC(=O)N3CCCC3)c3ccccc23)c1	FUS suppressor inconclusive, TDP-43 yeast inh inconclusive (no result: aSyn rescue, Akt phos inh)
CCOC(=O)C1=CCN(S(=O)(=O)c2cccc(Cl)c2)C1c1ccc(Br)cc1 (configuration not stated)	aSyn rescue 20µM, FUS suppressor inconclusive
CCc1ccccc1-n1c(C)nc2cc(C(=O)NCCc3ccc(Cl)cc3)ccc21	FUS suppressor inconclusive, TDP-43 yeast inh 31.6µM (no result: aSyn rescue, Akt phos inh)
CC(=O)N1N=C(N)SC1c1cccc([N+](=O)[O-])c1 (configuration not stated)	none
O=C(OCc1ccccc1F)c1cc([N+](=O)[O-])ccc1N1CCOCC1	TDP-43 yeast inh 35µM (no result: FUS suppressor)
O=C(COc1ccc(F)cc1)Nc1nnc(S(=O)(=O)N2CCc3ccccc32)s1	none (no result: aSyn rescue, Akt phos inh)
O=C(Nc1ccccc1N1CCOCC1)c1ccc2ccccc2n1	TDP-43 yeast inh 12.6µM
CCC1=Nc2cc(C(=O)O)ccc2Sc2ccccc21	TDP-43 yeast inh 20µM
COc1cc(NC(=O)c2cccc3c(-c4cccnc4)coc23)cc(OC)c1OC	none
CC1=C(C(=O)N2CCCCC2)C2(CCC(C)CC2)OC1=O (configuration not stated)	none
COc1ccc(C(=O)/C=C/c2ccc(OC)c(O)c2)c(F)c1	TDP-43 yeast inh 22µM (no result: FUS suppressor)
O=C(CCl)c1ccc2c(c1)CCCC2	none (no result: Akt phos inh, FUS suppressor, Abeta yeast res, TDP-43 yeast inh)
CCN(c1cccc(C)c1)S(=O)(=O)c1cc(Br)cc2c1N(C(C)=O)C(C)C2 (configuration not stated)	none (no result: aSyn rescue, Akt phos inh)
CCN(CC)C(=O)c1ccc2c(c1)N(Cc1c(F)cccc1Cl)C(=O)c1ccccc1S2	FUS suppressor inconclusive, TDP-43 yeast inh 22µM (no result: aSyn rescue, Akt phos inh)
COc1ccc(/C(N)=N/OC(=O)c2ccc3c(c2)OCO3)cc1	TDP-43 yeast inh 5.6µM
O=C1C(=O)N(C2CCN(S(=O)(=O)c3ccc(F)cc3)CC2)CCN1Cc1ccccc1	none (no result: aSyn rescue, Akt phos inh)
CCCN(CC1CC1)C(=S)Nc1ccc(Oc2ccccc2)cc1	TDP-43 yeast inh 20µM (no result: FUS suppressor)
Cc1cc(Cl)ccc1Nc1ncnc2onc(C)c12	none (no result: aSyn rescue, Akt phos inh)
COc1cc(CNn2c(C)n[nH]c2=S)cc(Cl)c1OCc1ccc(F)cc1	none
CN(C)c1ccc(/C=C2\SC(N3CCCCC3)=NC2=O)cc1	TDP-43 yeast inh 22.4µM
COc1ccc(N2CCN(C(=O)COc3cccc4ccccc34)CC2)cc1	TDP-43 yeast inh 12.6µM (no result: FUS suppressor)
N#CCCN(CCC#N)C(=O)c1ccc2c(c1)OCO2	Akt phos inh -106%
COc1ccc(C2=CC3=C(Br)C(=O)C(C)(OC(=O)c4ccc(Cl)nc4)C(=O)C3=CO2)cc1 (configuration not stated)	TDP-43 yeast inh 14µM
Cc1ccc(-n2nc(-c3ccccc3)c3cnc4cc5c(cc4c32)OCO5)cc1C	none (no result: aSyn rescue, Akt phos inh)
Cc1nc2ccc(NC(=O)COc3cccc(F)c3)cc2s1	TDP-43 yeast inh 20µM
Oc1cccc(Nc2nc(-c3ccccc3)nc3ccccc23)c1	none
Cc1ccc2[nH]c(-c3cccc(N)c3)cc2c1	FUS suppressor inconclusive, TDP-43 yeast inh 22µM
O=[N+]([O-])c1nn(-c2ccc3c(c2)OCCO3)n(O)c1=NCc1ccc(F)cc1Cl	TDP-43 yeast inh 22µM
O=C(Nc1ccc(Br)c(C(F)(F)F)c1)c1ccccc1	TDP-43 yeast inh 8.9µM (no result: FUS suppressor)
CCCn1nc(C(=O)NNC(=O)c2ccc(C)c(C)c2)c2ccccc2c1=O	none (no result: FUS suppressor)
CC1CCN(c2ccc(-c3nc(-c4ccccc4)no3)cc2[N+](=O)[O-])CC1	none (no result: Akt phos inh)
Cc1ccc(Nc2nc(C)cc(C)n2)c(Br)c1	TDP-43 yeast inh 10µM
CSc1ccccc1OCc1cc(C(=O)NCc2cnc(C)cn2)no1	TDP-43 yeast inh 11µM
Cc1c(C(=O)NCc2cccc([N+](=O)[O-])c2)sc(=O)n1Cc1cccc(F)c1	TDP-43 yeast inh 17.8µM
COc1ccc2[nH]c3c(c2c1)CCN1C(=O)C(CC(=O)NCC24CC5CC(CC(C5)C2)C4)C[C@H](C(=O)N2CCOCC2)[C@@]31C (some centres not stated)	none
CN(C)c1ccc(C(CNS(=O)(=O)c2ccc(Br)cc2)N2CCOCC2)cc1 (configuration not stated)	none (no result: aSyn rescue, Akt phos inh)
CCOc1ccccc1NC(=O)Cn1c(=O)n(Cc2nc(C)no2)c(=O)c2ccccc21	none (no result: aSyn rescue, Akt phos inh)
COc1ccc([C@@H]2CC=C(C(=O)O)[C@H](c3ccc(Cl)cc3)N2S(=O)(=O)c2ccccc2C)cc1	FUS suppressor inconclusive, TDP-43 yeast inh 18µM
O=Cc1c(Sc2ccccc2)nc2ccccn2c1=O	TDP-43 yeast inh 13µM
Fc1ccccc1N1CCN(c2nc(-c3cccs3)nc3ccccc23)CC1	TDP-43 yeast inh 14.1µM
CCCC(=O)Oc1c(Sc2ccc(C)cc2)c(C)nn1-c1ccccc1	TDP-43 yeast inh 11µM (no result: aSyn rescue, Akt phos inh)
COc1ccc(C(=O)c2coc3ccc(OC(C)=O)cc23)cc1	TDP-43 yeast inh 12.6µM
O=C(Nc1ccccn1)c1ccc(Br)s1	TDP-43 yeast inh 6.3µM
COc1ccc(OC)c2c(N3CC(C)OC(C)C3)cc(C(F)(F)F)nc12 (configuration not stated)	Akt phos inh -114%
CCc1ccccc1NC(c1nnc(-c2cccc(F)c2)o1)c1ccc(F)cc1Cl (configuration not stated)	none (no result: aSyn rescue, Akt phos inh)
CCOC(=O)c1c(C)oc2ncnc(Nc3ccc(OC)cc3OC)c12	TDP-43 yeast inh inconclusive (no result: aSyn rescue, Akt phos inh)
Cc1cc(C)cc(-n2c(C)nc3cc(C(=O)NCc4ccccc4Cl)ccc32)c1	FUS suppressor inconclusive (no result: aSyn rescue, Akt phos inh, TDP-43 yeast inh)
Cc1cc2c(c(=O)n1CCc1ccccc1)C(c1ccco1)C(C#N)=C(N)O2 (configuration not stated)	none
CC(Oc1ccccc1)c1ccnn1S(=O)(=O)c1ccccc1 (configuration not stated)	none
COc1ccc(C2=NN(C(C)=O)CC2c2cccc([N+](=O)[O-])c2)cc1 (configuration not stated)	TDP-43 yeast inh 11.2µM (no result: Abeta yeast res)
N#CC(C#N)=C1C=CC=CN1/C(=C\c1ccccc1Cl)C(=O)c1ccccc1	TDP-43 yeast inh inconclusive (no result: FUS suppressor)
Cc1ccc(-c2csc(NC(=O)c3c(C)noc3C)n2)s1	TDP-43 yeast inh 11µM (no result: FUS suppressor)
CC(C)Oc1ccc(C2CC(=O)N(C)C2=O)cc1 (configuration not stated)	none
COc1ccc(-c2csc(Nc3ccccn3)n2)cc1OC	TDP-43 yeast inh 13µM
